Screens deposited in PubChem BioAssay by several laboratories.
BH1578 lux ind = induces V. cholerae light production without autoinducers | V. cholerae BH1578 lux reporter, luminescence, 6 h | activation, % at 18.7 µM | actives 0.16% (n = 350,000) | AID 588436; in the data active = activation mostly above about 9.7%, no sharp cut-off; inconclusive = no clear call, values can overlap the other calls; inactive = mostly below about 3.7%
BoNT-F LC inh = BoNT F light chain protease inhibition; AID 588497; actives 0.22% (n = 360,000); inhibition, % at 10 µM; Multiplex microsphere protease cleavage assay, flow cytometry; in the data active = inhibition above about 35%, passing the limit was not always enough; inconclusive = no clear call, values can overlap the other calls; also: plate controls were buffer without enzyme for full effect and enzyme alone for no effect
Anthrax LF prot = blocks Bacillus anthracis lethal factor protease; actives 0.12% (n = 360,000); P15917; multiplex microsphere protease cleavage assay, LF; inhibition, % at 10 µM; AID 588501; also: plate controls were buffer without enzyme for full effect and enzyme alone for no effect
Target sequence (P15917 whole entry, looked up): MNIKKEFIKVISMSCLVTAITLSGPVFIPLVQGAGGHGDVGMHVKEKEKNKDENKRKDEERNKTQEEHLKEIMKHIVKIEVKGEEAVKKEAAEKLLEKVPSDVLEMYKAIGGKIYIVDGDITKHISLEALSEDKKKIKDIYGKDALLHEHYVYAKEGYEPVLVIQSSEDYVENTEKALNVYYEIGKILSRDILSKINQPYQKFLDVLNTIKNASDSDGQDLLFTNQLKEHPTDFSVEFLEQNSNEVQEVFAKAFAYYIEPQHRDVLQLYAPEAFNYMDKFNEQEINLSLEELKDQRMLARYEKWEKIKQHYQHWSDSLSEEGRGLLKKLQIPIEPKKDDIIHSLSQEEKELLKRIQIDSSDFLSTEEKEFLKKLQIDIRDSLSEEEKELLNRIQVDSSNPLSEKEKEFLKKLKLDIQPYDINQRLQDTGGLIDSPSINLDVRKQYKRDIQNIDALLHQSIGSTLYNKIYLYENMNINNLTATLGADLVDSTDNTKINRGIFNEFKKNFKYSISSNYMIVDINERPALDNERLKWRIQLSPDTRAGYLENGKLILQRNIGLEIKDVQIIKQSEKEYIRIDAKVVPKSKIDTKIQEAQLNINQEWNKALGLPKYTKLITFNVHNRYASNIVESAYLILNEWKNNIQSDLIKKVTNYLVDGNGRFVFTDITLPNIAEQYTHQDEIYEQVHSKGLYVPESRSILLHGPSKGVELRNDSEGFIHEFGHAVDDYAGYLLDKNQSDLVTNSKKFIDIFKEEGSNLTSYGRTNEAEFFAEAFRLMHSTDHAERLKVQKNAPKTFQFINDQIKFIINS
BJeLR lethal = BJeLR cell viability loss. BJeLR (HRASV12) viability, CellTiter-Glo ATP luminescence, 48 h. inhibition, % (no concentration beside the values). actives 0.17% (n = 300,000). AID 1554; in the data active = inhibition above about 50%; inconclusive = no clear call, values can overlap the other calls
BoNT A protease = blocks Botulinum neurotoxin A light chain protease. inhibition, % at 10 µM. actives 0.17% (n = 360,000). multiplex microsphere protease substrate cleavage, flow cytometry; also: plate controls were buffer without enzyme for full effect and enzyme alone for no effect
Autofluor counter = counter-screen for toxin protease inhibitors: compound fluorescence | actives 3.1% (n = 360,000) | fluorescence intensity (no concentration beside the values) | compound autofluorescence counterscreen, microsphere flow cytometry; hits give high values; in the data active = fluorescence intensity above about 16000; inconclusive = no clear call, values can overlap the other calls
Active calls of the source: *. Hits are enriched below; roughly 3.7% of the tested compounds scored in any of these assays. Rule as the data show it, unless noted: active = inhibition above about 30%; inconclusive = no clear call, values can overlap the other calls; inactive = below that.

For CC1(C)CC(=O)C(C(c2ccc(F)cc2)C2C(=O)CC(C)(C)CC2=O)C(=O)C1 the results were BH1578 lux ind -0.2, BoNT-F LC inh -2.2, Anthrax LF prot 2.0, BJeLR lethal 9.3, BoNT A protease 0.6 and Autofluor counter 2431.
For CCc1nc2c(OCC(=O)C(C)(C)C)cccn2c1N(C=O)Cc1ccc(OC)cc1 the results were BH1578 lux ind -4.5, BoNT-F LC inh -3.9, Anthrax LF prot -2.1, BoNT A protease 0.1 and Autofluor counter 3871.
`COc1ccc(NC(=O)C2CCN(C(=O)NCc3ccccc3)CC2)cc1` gave BH1578 lux ind -12.5, BoNT-F LC inh 2.3, Anthrax LF prot -1.9, BJeLR lethal 0.0, BoNT A protease 0.8 and Autofluor counter 16148*.
Screening Cc1ccc(S(=O)(=O)Nc2nc(C)c(NC(=O)OCCCl)s2)cc1 returned BH1578 lux ind inactive, BoNT-F LC inh -7.1, Anthrax LF prot -2.8, BJeLR lethal 9.0, BoNT A protease -5.3 and Autofluor counter 21860*.
For O=C(NCc1ccccc1Cl)c1csc([C@@H]2O[C@H](CO)[C@H](O)[C@H](O)[C@H]2O)n1 the results were BH1578 lux ind inactive, BoNT-F LC inh -2.2, Anthrax LF prot -6.6, BoNT A protease 0.0 and Autofluor counter 3909.
`c1ccc(-n2nnnc2SCc2cn3cccnc3n2)cc1` gave BH1578 lux ind inactive, BoNT-F LC inh -0.1, Anthrax LF prot -3.9, BJeLR lethal -17.6, BoNT A protease -0.3 and Autofluor counter 23611*.
`Cc1ccsc1/C=C1\SC(=S)N(CC2CCCO2)C1=O` (configuration not stated) gave BH1578 lux ind -1.1, BoNT-F LC inh 6.6, Anthrax LF prot 31.8*, BJeLR lethal -15.8, BoNT A protease 35.0* and Autofluor counter 4396.
Screening O=C(CS(=O)c1cccc(C(F)(F)F)c1)Nc1ccc(Cl)cc1Cl (configuration not stated) returned BH1578 lux ind inactive, BoNT-F LC inh 2.6, Anthrax LF prot -2.0, BJeLR lethal -11.2, BoNT A protease 0.4 and Autofluor counter 5567.
Cn1c(=O)[nH]c(=O)c2c1nc(Br)n2CCCSc1nc2ccccc2o1 was read as BH1578 lux ind -0.2, BoNT-F LC inh -6.7, Anthrax LF prot 0.3, BJeLR lethal 12.4, BoNT A protease inconclusive and Autofluor counter 17409*.
For O=C(/C(=C/c1ccc(Cl)cc1)c1nc2ccccc2[nH]1)c1cccs1 the results were BH1578 lux ind -0.9, BoNT-F LC inh -3.2, Anthrax LF prot -3.0, BJeLR lethal 47.9, BoNT A protease -1.5 and Autofluor counter 16724*.
Screening C=CCN1C(=O)CSc2ccc(C(=O)N3CCC4(CC3)OCCO4)cc21 returned BH1578 lux ind 0.5, BoNT-F LC inh -8.1, Anthrax LF prot -3.4, BJeLR lethal -3.5, BoNT A protease -4.8 and Autofluor counter 17917*.
C[C@H](NC(=O)Cn1cncn1)c1ccccc1 was read as BH1578 lux ind 5.9, BoNT-F LC inh 0.3, Anthrax LF prot 0.7, BJeLR lethal 6.2, BoNT A protease -0.8 and Autofluor counter 17083*.
`CC(=O)Nc1cc(-c2ccc(N(C)C)cc2)cn2c(-c3ccc(F)cc3)cnc12` gave BH1578 lux ind -0.2, BoNT-F LC inh -8.1, Anthrax LF prot -9.0, BoNT A protease 0.1 and Autofluor counter 2969.
O=C(CCc1ccc(S(=O)(=O)N2CCOCC2)cc1)N1CCCC1 was read as BH1578 lux ind -2.4, BoNT-F LC inh -3.2, Anthrax LF prot -2.0, BJeLR lethal -7.1, BoNT A protease inconclusive and Autofluor counter 23425*.
Cc1ccc(S(=O)(=O)N2C[C@]3(O)C[C@@H]4C(=O)N(c5ccccc5)C(=O)[C@@H]4C[C@]3(OC(=O)NC3CCCC3)C2)cc1 was read as BH1578 lux ind -0.4, BoNT-F LC inh -7.7, Anthrax LF prot -6.8, BoNT A protease 0.5 and Autofluor counter 5248.
For Cn1cc(C(=O)NCCN2CCN(c3cccc(Cl)c3)CC2)c2c3ccccc3n(C)c2c1=O the results were BH1578 lux ind 0.0, BoNT-F LC inh -2.4, Anthrax LF prot -3.0, BJeLR lethal -11.3, BoNT A protease -0.8 and Autofluor counter 23347*.
Screening CCN1CCN(c2ccc(NC(=O)c3cccc4ncccc34)cc2)CC1 returned BH1578 lux ind -1.4, BoNT-F LC inh -10.3, Anthrax LF prot -11.8, BJeLR lethal -16.9, BoNT A protease inconclusive and Autofluor counter 22120*.
